The values that follow come from PubChem BioAssay (EPA / NIEHS).

Calls of active or inactive are those of the source. How the source made its calls: active means hit-call score of the fitted dose curve at least 0.9, where 1 is the maximum; inactive means score below 0.9.

Chain of Hepatocyte nuclear factor 6 (Homo sapiens) (Q9UBC0 whole entry, looked up, the tested form may be a part): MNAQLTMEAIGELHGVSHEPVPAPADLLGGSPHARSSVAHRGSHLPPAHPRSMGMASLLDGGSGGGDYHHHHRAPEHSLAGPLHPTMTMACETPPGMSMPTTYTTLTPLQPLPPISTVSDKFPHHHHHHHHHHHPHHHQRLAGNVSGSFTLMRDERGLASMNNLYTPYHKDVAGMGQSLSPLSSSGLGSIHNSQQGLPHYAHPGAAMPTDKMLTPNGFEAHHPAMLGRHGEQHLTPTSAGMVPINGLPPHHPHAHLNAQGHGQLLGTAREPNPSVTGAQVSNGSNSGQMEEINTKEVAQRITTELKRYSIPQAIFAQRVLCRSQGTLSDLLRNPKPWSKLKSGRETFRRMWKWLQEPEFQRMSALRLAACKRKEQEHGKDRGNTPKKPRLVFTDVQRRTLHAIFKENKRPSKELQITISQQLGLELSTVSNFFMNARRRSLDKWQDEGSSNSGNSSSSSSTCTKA
Chain of Hypoxia-inducible factor 1-alpha (Homo sapiens) (Q16665 whole entry, looked up): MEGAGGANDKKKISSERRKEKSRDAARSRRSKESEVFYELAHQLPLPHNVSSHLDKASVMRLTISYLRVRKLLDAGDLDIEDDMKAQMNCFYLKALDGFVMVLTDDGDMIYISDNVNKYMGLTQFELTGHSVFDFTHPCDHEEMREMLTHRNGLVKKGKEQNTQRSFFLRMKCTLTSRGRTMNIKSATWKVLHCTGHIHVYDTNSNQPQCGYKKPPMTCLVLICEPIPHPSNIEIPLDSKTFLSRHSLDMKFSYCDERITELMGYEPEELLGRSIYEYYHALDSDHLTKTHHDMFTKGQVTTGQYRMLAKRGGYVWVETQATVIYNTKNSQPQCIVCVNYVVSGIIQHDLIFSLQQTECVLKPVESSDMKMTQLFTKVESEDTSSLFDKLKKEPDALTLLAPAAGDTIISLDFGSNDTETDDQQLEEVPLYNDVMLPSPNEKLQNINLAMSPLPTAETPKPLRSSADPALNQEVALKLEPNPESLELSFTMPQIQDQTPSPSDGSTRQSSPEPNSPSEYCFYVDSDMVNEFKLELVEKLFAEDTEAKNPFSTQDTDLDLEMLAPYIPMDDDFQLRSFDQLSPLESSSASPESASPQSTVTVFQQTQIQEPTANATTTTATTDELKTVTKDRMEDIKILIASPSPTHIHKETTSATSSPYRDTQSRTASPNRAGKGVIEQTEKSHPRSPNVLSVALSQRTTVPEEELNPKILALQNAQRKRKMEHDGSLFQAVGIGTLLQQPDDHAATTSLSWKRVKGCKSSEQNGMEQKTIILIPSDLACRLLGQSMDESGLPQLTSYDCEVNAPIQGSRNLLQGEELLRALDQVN

The first assay has as its target Hypoxia-inducible factor 1-alpha (Homo sapiens) (UniProt Q16665). Nature of the assay: ATG_HIF1a_CIS: Attagene CIS-FACTORIAL HepG2 Assay for human Hypoxia Inducible Factor 1 (HIF1A) (AID 2282951). To be noted: HepG2 Attagene cis-factorial HIF1a reporter transcription; actives raise or lower the signal. In outline:
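HepG2 cells transiently transfected with multiplexed cis-promoter reporter units; reporter mRNA read 24 h after dosing by RT-PCR, 6-FAM primer-extension labelling, HpaI digestion and capillary electrophoresis. Bidirectional fit versus DMSO baseline.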
`ClCCN1CCOCC1`: the molecule was called inactive.

Turning to `FC(F)OCC(F)(F)C(F)(F)F`, the molecule was classed as inactive.

With `N#Cc1ccccc1N`, the outcome was inactive.

One may read the AC50 as the midpoint of the concentration-response curve, whichever way the signal moves. In the case of `[F][Sn]([c]1ccccc1)([c]1ccccc1)[c]1ccccc1`, the AC50 was 327 nM (active).

Take `C[As+](C)(C)CC(=O)[O-]`: the call was inactive.

On to `O=C(Nc1ccc(Br)cc1)c1cc(Br)cc(Br)c1O`, for which the molecule was called inactive.

On to `O=[N+]([O-])c1ccc(Cl)c([N+](=O)[O-])c1`, for which the outcome was inactive.

In the case of `CC(=Cc1ccccc1)[N+](=O)[O-]`, the molecule was called inactive.

For `CCOc1ccc(N)cc1`, the result was inactive.

A further assay concerns the target Hepatocyte nuclear factor 6 (Homo sapiens) (UniProt Q9UBC0). Nature of the assay: ATG_HNF6_CIS: Attagene CIS-FACTORIAL HepG2 Assay for human Hepatocyte Nuclear Factor 6 (HNF6) (AID 2282952). The following applies: HepG2 Attagene cis-factorial HNF6 reporter transcription; actives raise or lower the signal. In outline:
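Readout: fluorescent reporter-transcript fragments resolved by capillary electrophoresis after RT-PCR, reflecting endogenous factor activity in transfected HepG2. Exposure 24 h. Gain or loss of signal fitted bidirectionally against DMSO.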
In the case of `CCCCCCCCCCBr`, the outcome was inactive.

Take `N#CCCC(Br)(C#N)CBr` (centres undefined): the AC50 is 33.4 µM (active).

As to `O=C(NC(=O)c1c(F)cccc1F)Nc1cc(Cl)c(Oc2ncc(C(F)(F)F)cc2Cl)c(Cl)c1`, the outcome was inactive.

On to `C=C(C)[C@@H]1CC=C(C=O)CC1`, for which the result was inactive.

Consider `Cc1cc(SCc2sc(-c3ccc(C(F)(F)F)c(F)c3)nc2C)ccc1OCC(=O)O`, for which the call was inactive.

Take `ClCc1ccccc1CCl`: the AC50 was 23.1 µM (active).

In the case of `N#Cc1ccc(Cl)cc1`, the call was inactive.

As to `C[N+](C)(C)Cc1ccccc1`, the molecule was called inactive.

`O=C1C=CC(=O)c2ccccc21`: the result was inactive.

For `CC(O)(CS(=O)(=O)c1ccc(F)cc1)C(=O)Nc1ccc(C#N)c(C(F)(F)F)c1` (centres undefined), the result was inactive.

Take `CCOC(=O)CC(=O)CCl`: the outcome was inactive.

Consider `O=C(NC(=O)c1c(F)cccc1F)Nc1cc(Cl)c(OC(F)(F)C(F)C(F)(F)F)cc1Cl` (centres undefined), for which the result was inactive.

`C=CC(=O)NC(C)(C)CC(C)=O`: the call was inactive.

Turning to `CC(C)CP(=S)(S)CC(C)C`, the molecule was called inactive.

As for `Cc1cc(C(F)(C(F)(F)F)C(F)(F)F)ccc1NC(=O)c1cccc(I)c1C(=O)NC(C)(C)CS(C)(=O)=O`, the outcome was inactive.
